ADAM10 inh = inhibits human ADAM10; O14672; recombinant ADAM10, EDANS/DABCYL FRET peptide cleavage, 3 h; inhibition, % at 7 µM; actives 0.62% (n = 370,000);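 active = inhibition above a per-campaign cutoff equal to the mean of compounds falling between control-based bounds plus 3 SD, cut at about 20% in these data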
Pemphigus Ab inh = inhibitors of pemphigus antibody binding to human desmoglein-3; binding (percent of control), % at 10 µM; DSG3-coupled beads, scFv-anti-DSG3-GFP binding, flow cytometry; hits give low values; AID 588358; P32926; actives 0.48% (n = 310,000);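 active = binding more than 3 SD below its plate's average and above zero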;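 also: hits lower antibody fragment binding to DSG3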
Target sequence (P32926 whole entry, looked up, the tested form may be a part): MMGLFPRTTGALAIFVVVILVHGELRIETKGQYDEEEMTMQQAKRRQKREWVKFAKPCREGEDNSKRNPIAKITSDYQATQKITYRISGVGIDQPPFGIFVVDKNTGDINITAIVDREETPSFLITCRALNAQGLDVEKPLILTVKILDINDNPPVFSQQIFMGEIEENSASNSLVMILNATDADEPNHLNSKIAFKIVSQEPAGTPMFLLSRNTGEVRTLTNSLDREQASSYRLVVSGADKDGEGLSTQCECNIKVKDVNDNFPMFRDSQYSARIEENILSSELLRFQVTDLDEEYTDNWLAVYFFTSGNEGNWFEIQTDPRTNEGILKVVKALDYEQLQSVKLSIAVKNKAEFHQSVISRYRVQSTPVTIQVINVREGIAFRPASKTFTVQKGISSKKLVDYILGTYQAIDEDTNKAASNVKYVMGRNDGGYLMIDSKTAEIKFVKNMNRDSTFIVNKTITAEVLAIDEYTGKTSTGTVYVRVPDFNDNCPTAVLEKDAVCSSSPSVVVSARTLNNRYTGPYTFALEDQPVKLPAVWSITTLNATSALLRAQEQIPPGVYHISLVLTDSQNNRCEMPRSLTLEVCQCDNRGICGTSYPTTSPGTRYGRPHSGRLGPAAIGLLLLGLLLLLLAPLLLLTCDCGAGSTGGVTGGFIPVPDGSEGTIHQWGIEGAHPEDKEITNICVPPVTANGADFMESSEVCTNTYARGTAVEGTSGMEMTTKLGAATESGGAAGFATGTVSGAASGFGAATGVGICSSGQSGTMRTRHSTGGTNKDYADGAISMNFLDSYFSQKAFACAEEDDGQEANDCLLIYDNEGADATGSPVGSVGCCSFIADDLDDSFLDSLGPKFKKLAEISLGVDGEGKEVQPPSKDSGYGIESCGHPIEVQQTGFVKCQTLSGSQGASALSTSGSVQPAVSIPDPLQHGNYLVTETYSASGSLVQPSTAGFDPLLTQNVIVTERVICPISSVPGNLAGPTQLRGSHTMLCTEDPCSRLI
MPTP block = permeability transition pore inhibition. isolated mouse mitochondria, Ca2+ swelling absorbance, 30 min. inhibition, % at 10 µM. actives 1.4% (n = 360,000);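 active = inhibition of 50% or more, scaled per plate between neutral and stimulator controls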
ADAM17 inh = inhibits human ADAM17. recombinant ADAM17, EDANS/DABCYL FRET peptide cleavage. inhibition, % at 6.95 µM. actives 0.83% (n = 370,000). AID 720648;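 active = inhibition above the mean of compounds lying between control limits plus 3 SD, set per campaign, cut at about 8.5% in these data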
rCAG RNA binder = molecules binding r(CAG) RNA repeats; r(CAG) RNA repeat, TO-PRO-1 dye displacement fluorescence; inhibition, % at 3 µM; actives 1.3% (n = 370,000);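 active = inhibition above the plate cutoff, the mean of all test compounds on that plate plus 3 SD, cut at about 35% in these data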;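 also: higher means more dye released from RNA so lower well fluorescence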
KLK7 zymogen act = proKLK7 (human) activation, primary screen; purified proKLK7, EDANS-DABCYL substrate fluorescence; 100% is mature enzyme control, 0% vehicle; AID 652039; P49862; actives 0.9% (n = 370,000); activation, % at 7 µM;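 active = activation above the mean of all tested compounds plus 3 SD, computed per campaign excluding outliers beyond control limits, cut at about 13% in these data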
Rh123 counter = Rhodamine 123 counter-screen of mitochondrial pore hits; inhibition, % at 10 µM; AID 624504; isolated mitochondria, membrane potential, Rhodamine 123 fluorescence; actives 78% (n = 5,000); shares compounds with MPTP block; in the data active = inhibition above about 22%
MPTP swell DR = dose response confirmation of mitochondrial permeability transition pore inhibitors; shares compounds with MPTP block; isolated mitochondria swelling, absorbance; IC50, µM; actives 58% (n = 780); in the data active = IC50 below about 20 µM
MPTP cs DR = MPTP inhibitor counter-screen activity, dose response; shares compounds with MPTP block; actives 49% (n = 780); IC50, µM; isolated mitochondria counterscreen, fluorescence read-out; in the data active = IC50 below about 80 µM
Large screens that a line does not name were inactive (follow-up assays come after a bar, where shown). A selection: hits, their analogues and other compounds. The true share with any hit is near 4.7%.

O=C(Nc1ccc(F)c(Cl)c1)C1CC2CCC1C2 (stereo not drawn)	MPTP block 57 | Rh123 counter 79
Cc1nc(C(F)(F)F)ccc1C(=O)N1CCC1(C)C(=O)NS(=O)(=O)c1cccc(C#N)c1 (stereo not drawn)	none (no result: Pemphigus Ab inh)
O=C(N/N=C/c1ccc(Sc2nc3ccccc3[nH]2)o1)c1ccncc1	none
CC(=O)c1c(C)[nH]c(C(=O)OCC(=O)Nc2cc(Cl)ccc2[N+](=O)[O-])c1C	MPTP block 94 | Rh123 counter 82
CC(C)Nc1nc(NCCOc2ccccc2Cl)c2sc(-c3ccccc3)cc2n1	MPTP block 60.1 (no result: Pemphigus Ab inh) | Rh123 counter 105.0
CCCC(=O)Nc1ccc2c(c1)nc(CCN1CCC(C)CC1)n2C	none
Cc1cc(=O)oc2c(O)c(O)ccc12	none
O=C(Nc1nc(-c2cccnc2)cs1)c1cccc([N+](=O)[O-])c1	none
CCCCCCCCNc1ncnc2ccccc12	MPTP block 103 (no result: ADAM10 inh, ADAM17 inh, rCAG RNA binder, KLK7 zymogen act) | Rh123 counter 87
COc1ccc(NS(=O)(=O)c2c(F)cccc2F)cc1S(=O)(=O)N1CCOCC1	none
CCOc1cc(CNCCSc2nnnn2C)cc(Br)c1OCc1ccccc1F	none
CC(=O)N1CCN(S(=O)(=O)c2cccc(C(=O)OCc3ccc(C(C)(C)C)cc3)c2)CC1	MPTP block 90 | Rh123 counter 90
Cc1ccc(NC(=O)C2CCN(S(=O)(=O)c3ccc(N4CCCC4=O)cc3)CC2)cc1Cl	MPTP block 102 | Rh123 counter 108
CC(=O)c1ccc(N2CCN(C(=S)Nc3ccc(Cl)c(Cl)c3)CC2)cc1	MPTP block 94.1 | Rh123 counter 76.9
O=C(Nc1ncc(Cc2cc(Cl)ccc2Cl)s1)c1ccc([N+](=O)[O-])cc1	MPTP block 51 | Rh123 counter inactive | MPTP swell DR inactive | MPTP cs DR <2.5
NCCOc1ccc(C23CC4CC(CC(C4)C2)C3)cc1	MPTP block 76 | Rh123 counter inactive
N#Cc1c(Cl)nsc1NC(=O)c1ccccc1	MPTP block 78 | Rh123 counter 89
CC(C)CC(=O)N1CCC(C(=O)NCC2COc3ccccc3O2)CC1 (stereo not drawn)	none (no result: Pemphigus Ab inh, MPTP block)
COc1cc(NC(=O)NCCN2CCN(c3ccc(Cl)cc3)CC2)ccc1C	MPTP block 69.8 | Rh123 counter inactive | MPTP swell DR inactive | MPTP cs DR 73.2
C[C@@H]1CN([C@@H](C)CO)C(=O)CCCn2cc(nn2)CO[C@H]1CN(C)C(=O)Nc1ccccc1F	none (no result: Pemphigus Ab inh, MPTP block)
Cc1ccc(S(=O)(=O)/N=C(/Nc2ccc([N+](=O)[O-])cc2[N+](=O)[O-])c2ccccc2)cc1	MPTP block 86.5 | Rh123 counter 92.1
CNc1nc(SCC(=O)Nc2ccc(Cl)c(Cl)c2)nc(N2CCOCC2)n1	none
Cc1ccc2nc(C(Cl)(Cl)Cl)nc(N/N=C/c3ccc([N+](=O)[O-])cc3)c2c1	MPTP block 94.4 | Rh123 counter inactive | MPTP swell DR inactive | MPTP cs DR 11.4
O=C(NCc1nc(-c2ccc(C(F)(F)F)cc2)no1)Nc1ccc(OC(F)(F)F)cc1	MPTP block 78 | Rh123 counter 74
CCN(CC)c1ccc(-c2nn3c(-c4ccc(C(C)(C)C)cc4)nnc3s2)cc1	none (no result: Pemphigus Ab inh, MPTP block)
COC(=O)c1ccccc1NC1=C/C(=N\S(=O)(=O)c2ccc(C(=O)O)cc2)c2ccccc2C1=O	none (no result: ADAM10 inh, ADAM17 inh, rCAG RNA binder, KLK7 zymogen act)
COc1ccc(-c2csc(/C(C#N)=C\c3ccc(O)c([N+](=O)[O-])c3)n2)cc1OC	MPTP block 99 | Rh123 counter 50
CCc1ccccc1Nc1ccc(C(=O)O)cc1N	MPTP block 62 | Rh123 counter inactive | MPTP swell DR inactive | MPTP cs DR inactive
CC(=O)Nc1ccc(Sc2ccc([N+](=O)[O-])o2)cc1	none
CCOC(=O)c1c(-c2ccc(OC)cc2)nc2nonc2c1N	none

Screening data: PubChem, several laboratories
